Source: PubChem
Only a selection was taken, and hits are over-represented in it overall.
KDM5B inhibitor: inhibitors of human KDM5B histone demethylase; 220,000 compounds, 2.6% hits; KDM5B demethylase, FDH-coupled NADH fluorescence (FDH is formaldehyde dehydrogenase); Potency, µM (titrated, usually from 57.7 µM), actives largely listed as inhibitors; active = well fitted inhibition curve with a large enough effect; also: nearly all actives have a fitted effect of over 70% in size
Target sequence (Q9UGL1 whole entry, looked up): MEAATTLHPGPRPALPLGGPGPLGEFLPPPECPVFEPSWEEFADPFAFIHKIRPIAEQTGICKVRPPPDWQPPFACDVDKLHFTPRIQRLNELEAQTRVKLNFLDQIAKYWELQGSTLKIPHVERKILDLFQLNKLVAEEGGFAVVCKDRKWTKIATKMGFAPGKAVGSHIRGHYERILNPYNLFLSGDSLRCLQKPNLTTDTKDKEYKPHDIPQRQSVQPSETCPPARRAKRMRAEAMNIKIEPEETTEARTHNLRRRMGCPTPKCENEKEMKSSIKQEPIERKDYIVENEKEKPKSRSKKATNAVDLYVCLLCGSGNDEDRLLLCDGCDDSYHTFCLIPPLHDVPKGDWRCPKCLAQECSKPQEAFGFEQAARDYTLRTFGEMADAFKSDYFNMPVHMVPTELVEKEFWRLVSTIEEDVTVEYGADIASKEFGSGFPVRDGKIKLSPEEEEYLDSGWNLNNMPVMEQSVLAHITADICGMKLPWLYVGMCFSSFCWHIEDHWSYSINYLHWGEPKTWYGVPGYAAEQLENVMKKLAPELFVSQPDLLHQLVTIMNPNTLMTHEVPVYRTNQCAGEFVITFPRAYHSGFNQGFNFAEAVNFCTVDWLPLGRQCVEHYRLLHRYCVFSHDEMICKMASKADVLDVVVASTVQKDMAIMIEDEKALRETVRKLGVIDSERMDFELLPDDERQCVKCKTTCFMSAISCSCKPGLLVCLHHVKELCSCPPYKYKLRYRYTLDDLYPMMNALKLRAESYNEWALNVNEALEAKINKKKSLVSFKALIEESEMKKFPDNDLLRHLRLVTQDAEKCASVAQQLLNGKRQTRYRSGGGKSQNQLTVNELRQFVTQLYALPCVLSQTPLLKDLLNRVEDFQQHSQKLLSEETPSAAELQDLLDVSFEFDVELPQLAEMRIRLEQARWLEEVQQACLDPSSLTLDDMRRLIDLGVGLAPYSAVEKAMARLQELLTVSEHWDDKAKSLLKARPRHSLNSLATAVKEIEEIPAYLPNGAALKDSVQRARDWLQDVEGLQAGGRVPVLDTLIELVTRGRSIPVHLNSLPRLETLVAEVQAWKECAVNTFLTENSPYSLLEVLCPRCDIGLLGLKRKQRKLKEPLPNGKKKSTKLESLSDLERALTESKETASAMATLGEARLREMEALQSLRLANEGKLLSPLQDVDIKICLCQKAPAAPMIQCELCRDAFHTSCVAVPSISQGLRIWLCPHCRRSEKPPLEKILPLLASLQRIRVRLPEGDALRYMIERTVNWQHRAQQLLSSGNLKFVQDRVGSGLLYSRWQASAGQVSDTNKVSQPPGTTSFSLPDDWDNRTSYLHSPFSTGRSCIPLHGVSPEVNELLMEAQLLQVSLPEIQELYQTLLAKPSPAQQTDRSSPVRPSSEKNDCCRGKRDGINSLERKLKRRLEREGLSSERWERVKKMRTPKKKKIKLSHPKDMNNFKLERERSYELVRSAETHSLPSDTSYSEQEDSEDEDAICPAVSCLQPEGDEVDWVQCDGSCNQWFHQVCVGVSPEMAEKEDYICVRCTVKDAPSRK
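qHTS format, multiple compound concentrations. Buffer 50 mM HEPES pH 7.5/0.01% Tween-20; 200 nM KDM5BΔAP final; 10 min compound preincubation; substrate-mix levels 12.5 µM peptide, 25 µM α-KG, 0.25 mM NAD⁺; 30 min RT; ΔRFU.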
Each line names hits and unclear results; the compound was inactive in the other large screens.

N#C/C(=C/c1ccc(Cl)cc1)C(=O)OCC(=O)N1CCCCC1	none
CNC(=O)c1cc(-c2cccnc2)cc2c1OCCN2Cc1cccnc1	none
O=C(NCCOc1ccccc1)[C@@H]1C[C@@H](c2ccc(F)cc2)N([S+](=O)([O-])c2ccccc2)C1	none
CC(=O)Nc1ccc(NC(=O)NC(C)c2cccc(Cl)c2)cc1 (stereo not drawn)	none
O=C(c1ccsc1)N1CCC(Nc2cccnc2)C1 (stereo not drawn)	KDM5B inhibitor 13µM
C[C@]1(CO)[C@H]2Cc3sc(NC(=O)c4ccc(F)cc4)nc3[C@@H](CC(=O)NCc3cccnc3)[C@]2(C)CC[C@H]1O	none
O=S(=O)(Nc1ncc(CN2CC[C@H]3CNC[C@H]32)cn1)c1ccccc1	none
O=C(NC[C@H]1Cn2c(-c3ccc(F)cc3)cnc2CO1)NC1CCCCC1	none
Cc1ccc(S(=O)(=O)N2CCN(C(C(=O)NC3CC3)c3ccccc3)CC2)c(C)c1 (stereo not drawn)	none
COc1cc(C#N)cc(Br)c1OCc1ccccc1	none
O=C(NC1CCN(c2cc(-c3cccs3)[nH]n2)C1)c1ccc(F)c(F)c1 (stereo not drawn)	KDM5B inhibitor 13µM
CCNC(=O)c1cccnc1OC1CCN(C(=O)c2ccccc2)C1 (stereo not drawn)	none
Cc1cccc(NS(=O)(=O)c2cc(-c3cnc(C)o3)ccc2C)c1	none
CCNC(=O)O[C@@H]1CO[C@H]2[C@@H]1OC[C@@H]2NC(=S)Nc1ccccc1	none
CN1CCN(C)c2cnc(-c3ccc(C(=O)N(C)C)cc3)cc2C1	KDM5B inhibitor 35µM
O=C(c1cn[nH]c1-c1ccc(F)cc1)N1CCCCC1	none
Cc1ccc(C)c(CC(=O)NCc2cc3n(n2)CCN(C(=O)N(C)C)C3)c1	none
O=C(CCNc1c(-c2ccccc2)nc2cnccn12)NC1CCCC1	KDM5B inhibitor 28.2µM
CCCCCCNc1nc2c(c(=O)[nH]c(=O)n2C)n1CC(O)COC(C)C (stereo not drawn)	none
COc1ccc(CCNC(=O)C(=O)NCc2n[nH]c(=O)c3ccccc23)cc1	none
COc1cccc(CN2Cc3nc(-c4cc5ccccc5o4)ccc3OCC2=O)c1	KDM5B inhibitor 50µM
CCCc1noc(-c2cccn3c(CNC(=O)c4ccccc4C)nnc23)n1	KDM5B inhibitor 13µM
CCNc1nnc(SCc2nc(-c3ccccc3)no2)s1	none
CN(C)CCN(C)C(=O)c1ccc2c(c1)NC(C)(CCCCc1ccccc1)CO2 (stereo not drawn)	none
O=C(N[C@H](Cc1ccncc1)C1CC(O)C1)c1cccn2cnnc12 (stereo partly drawn)	KDM5B inhibitor 22µM
O=C(COc1ccc(Cl)cc1)N1CCC[C@H]1c1nc(-c2ccc(F)cc2)no1	none
Cc1c(Cl)cccc1NC(=O)COc1ncnc2ccc(Br)cc12	none
CCCc1cc(C(=O)N2CCC(=O)N(Cc3ccccc3)C(CC)C2)ccn1 (stereo not drawn)	none
O=C(CSc1nnc2ccc(-c3ccncc3)nn12)N1CCN(c2ccccc2)CC1	none
CC(OC(=O)c1cc2c(F)cccc2s1)C(=O)N1CCNC1=O (stereo not drawn)	none
COc1ccccc1-c1cc(C(=O)N2CCCC2)nn2cccc12	none
O=C(NCc1ccc(Cl)cc1)c1cc(-c2ccc(F)cc2)on1	none
COc1ccc(-c2ccc(C(=O)N[C@H](c3ccccn3)C3CC(O)C3)o2)cc1 (stereo partly drawn)	none
Cc1cc2c(cc1C)CSC(c1cc(Br)cc(Br)c1O)SC2	none
O=C([C@@H]1C[C@H](F)CN1C(=O)c1ccc(F)cc1)N1CCOCC1	none
Cc1c(CN2CCN(c3ncc(F)cn3)CC2)[nH]c2ccc(F)cc12	none
CCOc1nc(-c2ccc(C)cc2)ccc1-c1noc(-c2ccccc2F)n1	none
O=C(NCCN1CCCCC1)c1nc(-c2ccc3cc[nH]c3c2)no1	none
c1coc(-c2nc(CSc3ccc4c(c3)OCCCO4)cs2)c1	none
Fc1ccc(-c2cnc3n2C[C@H](CNCc2ccc4c(c2)OCO4)OC3)cc1	none
Cc1cccc(C)c1OCCNC(=O)c1n[nH]c(=O)c2ccccc12	none
Cc1ccc(NC2CCCN(C(=O)CCN3CCCCO3)C2)cc1C (stereo not drawn)	none
CCN(CC1CCCO1)C(=O)c1ccc2nc(-c3ccc(F)cc3)cn2c1 (stereo not drawn)	KDM5B inhibitor 22µM
CNC(=O)c1cccc(-c2cnc(Nc3cccnc3)c3c2CCO3)c1	none
C=CCNC(=O)c1ccnc2[nH]ccc12	KDM5B inhibitor 126µM
O=C(NCCCn1ccnc1)c1ccc(-c2ccccc2)cc1	none
O=C(Cn1c(=O)nc(-c2ccccc2)c2ccccc21)NCc1ccc(F)cc1	none
CC(C)c1ccc(OCC(=O)c2ccc3c(c2)N(CCCC(=O)N2CCOCC2)C(=O)CO3)cc1	none
Cc1cc(NC(=O)C(C)OC(=O)c2cc3c(s2)CCCC3)no1 (stereo not drawn)	none
Cc1ccc2oc(C(=O)O)c(C)c2c1	none
COc1ccccc1-c1nc(C(=O)NC(C)C)n2ccncc12	KDM5B inhibitor 40µM
N#Cc1ccccc1N=Cc1cccc(Cl)c1	none
CC1CCCCC1NC(=O)CCC1CCCO1 (stereo not drawn)	none
COC(=O)c1cccc(NC(=S)N[C@H]2CO[C@H]3[C@@H]2OC[C@H]3OC(=O)Nc2cccc3ccccc23)c1	none
O=C(Cn1ccn2nc3c(c2c1=O)CCCC3)Nc1ccc2c(c1)OCO2	none
CNC(=O)c1cc(-c2cnn(C)c2)cc2c1OCCN2Cc1cccnc1	KDM5B inhibitor 39.8µM
Cn1cc(-c2cc(=O)c3ccnc(Nc4ccc5[nH]ccc5c4)c3o2)cn1	none
Cc1cccc(C(=O)Nc2cnc3ccccc3c2)c1C	none
CCOC(=O)CCNC(=O)N1CCC(Cc2noc(-c3ccncc3)n2)C1 (stereo not drawn)	none
OCCC1CN(c2cc(C(F)(F)F)ccn2)CCN1CC1CCCCC1 (stereo not drawn)	KDM5B inhibitor 22.4µM
COc1cccc(CN2CCc3nn(C)c(=O)n3CC2)n1	none
CN(C)S(=O)(=O)N1CCCC(c2nc(-c3cccnc3)no2)CCNC(=O)CC1 (stereo not drawn)	none
CCCCCCCCS(=O)CCO (stereo not drawn)	none
CN(C)C(=O)c1ccc(NC(=O)c2c[nH]c3ccccc23)cc1	none
Cc1cccc(C(=O)/C=C\N(C)C)c1	none
CC1(C)Cc2ccccc2-c2nnc(-c3ccc(Br)o3)n21	none
COc1ccccc1Nc1nc(-c2ccc(CNC(C)=O)cc2)cs1	none
COc1ccccc1C1=NN(C(=O)c2cccc(F)c2)C(c2ccc3nccnc3c2)C1 (stereo not drawn)	none
Cc1ccc(C(=O)C(C)OC(=O)c2ccc(Cl)c(N)c2)cc1 (stereo not drawn)	none
CCCn1nc(C(=O)OCCO)c2ccccc2c1=O	none
COc1ccc(OCc2nc(C)c(CCO)c(=O)n2CC(=O)Nc2ccccc2Cl)cc1	none
O=C(NCC1Cn2cccc2C(=O)N1Cc1ccccc1)c1cn[nH]c1-c1ccccc1 (stereo not drawn)	none
CCCCCCNC(=O)CC#N	none
COc1cc(F)cc(-c2cccc(COc3cnc4c(ccn4CC(=O)O)c3)c2)c1	KDM5B inhibitor 35.5µM
O=C(NCc1cccs1)C1CCN(c2nccn3nc(-c4ccc(F)cc4)cc23)CC1	none
CN(C)c1ccc(-c2nnnn2[C@H]2CO[C@H]3[C@@H]2OC[C@@H]3NC(=O)Nc2ccc(Oc3ccccc3)cc2)cc1	KDM5B inhibitor 12.6µM
